Screening data deposited in PubChem BioAssay by several laboratories.
L929 necroptosis = L929 zVAD cell death inhibition; L929 zVAD necroptosis rescue, ATP luminescence, 24 h; with zVAD 60 µM; viability rescue, % at 10 µM; 0.38% of 220,000 active;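 active means activation, scaled between plate controls, above about 75%, limit read from the data; inactive means activation under that limit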;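 further: 0% = zVAD with DMSO and 100% = DMSO alone without zVAD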
Hsp70 activator = switches on Hsp70 transcription | HeLa Hsp70 promoter luciferase reporter, luminescence; scaled: vehicle 0, proteasome-inhibitor control 100% | activation, % at 10 µM | 0.04% of 200,000 active | AID 1203;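 active means activation above the mean across all tested compounds plus 3 SD, cutoff set per campaign, cut at about 5.5% in these data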;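 further: 100% = MG132 at 30 µM as the positive control and 0% = DMSO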
TNF death inh = inhibitors of TNF-alpha induced necroptosis in Jurkat FADD-/- cells. Jurkat FADD-/- TNF necroptosis rescue, ATP luminescence, 24 h; 0 = TNF only, 100 = no-TNF cells. activation (protection from cell death), % at 10 µM. 0.068% of 220,000 active. AID 463075;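 active means activation, meaning protection from cell death, of at least 50% relative to plate controls; inactive means activation below 50%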;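 further: necroptosis triggered by 40 ng/mL TNF-alpha added together with compound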
HSF1 activator = increases HSF-1 driven luciferase reporter signal. 1.7% of 300,000 active. NIH3T3-HGL HSF-1 luciferase reporter, MG132, 8 h; 100% = twice DMSO control signal. AID 504408. activation, % at 9 µM;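 active means mean replicate activation of at least 50% with a set share of replicates each reaching 50%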;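 further: 0% = median of the neutral control wells and 100% = twice that signal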
Active calls of the source: *; / = no result shown. Hits are enriched below; roughly 1.9% of the tested compounds scored in any of these assays.

SMILES | L929 necroptosis | Hsp70 activator | TNF death inh | HSF1 activator
CCOC(=O)c1nnn(CC(=O)N2N=C(c3ccc(Cl)cc3)CC2c2ccc(OC)cc2)c1C(=O)OCC (centres undefined) | 0.0 | -0.4 | -0.7 | -3.0
CCCc1cc(C(=O)Nc2cccnc2Cl)no1 | 1.1 | -0.3 | -0.4 | 30.4
COc1ccc(CCNC(=O)c2ccc(CNS(=O)(=O)c3ccc(C(C)(C)C)cc3)cc2)cc1OC | 1.5 | -0.4 | 0.2 | 10.7
O=C(Nc1ccc(F)cc1)c1ccccc1F | -0.8 | 0.3 | -1.1 | 13.5
Cc1ccc(C(=O)Oc2cc(C)n(C)c(=O)c2)cc1 | -0.1 | -0.1 | -5.3 | 0.9
Cc1c(C(=O)Nc2ccc(Cl)cc2)c2ccccn2c1CCc1ccncc1 | 1.3 | -0.2 | -1.8 | 65.8*
Cc1ccc(C(NC(=O)/C=C\c2ccc3c(c2)OCO3)C(=O)Nc2ccc3c(c2)OCO3)cc1 (centres undefined) | 2.7 | -0.2 | 3.5 | 99.0*
Cc1cc(C)c(C)c(S(=O)(=O)ON2C(=O)c3ccccc3C2=O)c1C | -0.1 | 0.0 | -3.8 | 52.4*
Cc1cccc(N2C(=O)CSC2c2cccnc2)c1 (centres undefined) | -0.5 | -0.5 | 0.4 | 0.8
O=C(COC(=O)c1n[nH]c2ccccc12)NC(=O)NC1CCCCC1 | 35.3 | 0.0 | 0.3 | 52.3*
Cc1ccc(S(=O)(=O)ON2C(=O)c3ccccc3C2=O)c(C)c1 | 0.1 | 0.0 | 1.3 | /
Cc1ccc(C2=NN3C(C2)c2ccccc2OC32C(=O)Nc3ccccc32)cc1 (centres undefined) | 0.0 | 0.6 | -3.3 | 26.1
c1ccc(CSc2nnc(-c3ccco3)o2)cc1 | -0.7 | / | 52.1* | 15.7
O=C(/C=C/c1ccc(Cl)c([N+](=O)[O-])c1)Nc1cccnc1 | -0.4 | 0.0 | -7.7 | 25.6
Cc1ccc(OCCOc2cccc(Br)c2)c([N+](=O)[O-])n1 | -0.1 | 0.3 | 0.4 | 87.8*
COC(=O)c1cc(S(=O)(=O)N2CCC(c3cc(OC)ccc3OC)C2)c[nH]1 (centres undefined) | / | / | / | -0.8
Cc1ccc(/C=N/Nc2nnc(Cl)c3ccccc23)cc1 | / | -0.2 | -5.3 | 64.6*
Oc1ccc(Cl)cc1-c1cc(-c2ccccc2)n[nH]1 | 0.3 | 0.1 | -3.4 | 19.6
COC(=O)c1sc(NC(=O)/C=C/c2ccc(C)o2)nc1C | 3.0 | 0.1 | 2.3 | 57.0*
NNc1nc2sc3c(c2c(=O)n1Cc1ccccc1)CCC3 | 2.8 | / | 89.6* | 16.0
CC1CCN(c2ccc(NC(=S)NC(=O)c3ccco3)cc2)CC1 | -0.4 | -0.2 | -3.5 | 60.9*
Cc1cccc(C)c1OCc1nc2ccccc2c(=O)n1/N=C/c1ccc(OCC(=O)O)cc1 | 2.2 | 0.2 | 2.7 | 52.8*
COC(=O)c1cnn(-c2ccc(Cl)cc2)c1/C=N/NC(N)=S | 0.8 | / | -9.3 | -4.9
CC(=O)c1cc2c(cc1NC(=O)CSc1nc3ccccc3[nH]1)OCO2 | 0.6 | -0.4 | -0.3 | -8.7
CCOC(=O)N1CCN(S(=O)(=O)N2CCCC(C(=O)NCCc3ccc(C)cc3)C2)CC1 (centres undefined) | / | / | / | -0.6
SMILES | L929 necroptosis | Hsp70 activator | TNF death inh | HSF1 activator
COc1ccc(-n2ncc3c(NCc4cccs4)ncnc32)cc1 | -0.2 | 1.2 | 1.0 | 46.8
O=C(NN1CCCCC1)c1ccccc1 | 1.0 | -0.4 | 2.2 | -2.1
COc1ccc(/C=C/C(=O)c2cc(Br)ccc2O)cc1OC | 3.0 | 0.1 | -2.7 | 65.6*
COC(=O)c1cnc2c(c(C)nn2C)c1OC | 1.1 | / | 0.7 | 59.2*
O=C(CCn1cccn1)Nc1ccc2c(c1)OCO2 | / | / | / | 8.4
O=C(Nc1ccccn1)c1csc2c1CCCC2 | -0.3 | 0.5 | 0.5 | 52.7*
CCOC(=O)C1=CN(Cc2ccc(OC)cc2)C=C(C(=O)OCC)C1c1cccs1 | -0.2 | -0.2 | 3.5 | 51.1*
COc1ccc(/C=C2\SC(=S)N(CCC(=O)Nc3cccc(O)c3)C2=O)cc1 | / | / | / | 92.1*
CSc1ccc(S(=O)(=O)NCC(=O)OCC(=O)N(C)Cc2ccccc2)cc1[N+](=O)[O-] | / | / | / | -2.6
Cc1ccc(O)c(NC(=O)c2cc(-c3ccccc3)on2)c1 | / | / | / | 96.3*
CN(Cc1cccc(F)c1)C(=O)CNS(=O)(=O)c1ccc2ccccc2c1 | / | / | / | 63.1*
O=C(COC(=O)c1ccccc1SCC(=O)N1CCCC1)Nc1ccccc1C(F)(F)F | / | / | / | 1.7
Cc1ccc2c(=O)cc(C(=O)NCc3ccccc3)oc2c1C | / | / | / | 2.2
O=C(/C=C/c1ccc([N+](=O)[O-])cc1)Nc1cccnc1 | -0.4 | 0.1 | -1.0 | 54.1*
O=C(N/N=C(\c1ccccc1)c1cccnc1)c1cccc(F)c1 | / | / | / | 126.9*
Cc1nn(-c2ccccc2)c2c1C(c1ccncc1)C(C#N)=C(N)O2 (centres undefined) | 0.1 | -0.3 | -1.0 | 25.6
O=C(Nc1cccc(F)c1)c1ccc2c(c1)OCCO2 | / | / | / | 57.2*
COc1ccc(C(=O)Nc2cccc3cccnc23)cc1OC | -0.6 | 0.9 | -1.2 | 68.2*
Cc1nc(C)c(-c2csc(Nc3ncccc3C)n2)s1 | / | / | / | 61.0*
CC1=CC(=O)C=C(C)C1=NOC(=O)/C=C\c1ccccc1 | -0.4 | -0.4 | -5.4 | 64.8*
COC(=O)c1sc(NC(=O)c2ccoc2C)nc1C | -0.6 | 0.0 | -2.9 | 48.1
N#Cc1cc2ccccc2nc1SCC(=O)Nc1ccccc1N1CCOCC1 | 0.0 | 0.0 | 2.8 | 71.2*
O=C(/C=C/c1ccco1)NC(=S)Nc1ccccn1 | 0.8 | 0.1 | -0.6 | 58.3*
O=C1CC(N(O)C2CC(=O)N(Cc3ccccc3)C2=O)C(=O)N1Cc1ccccc1 (centres undefined) | -0.6 | -0.1 | -0.5 | 56.8*
O=C(Oc1cccc2cccnc12)c1ccco1 | 0.2 | -0.2 | -10.3 | 9.2
SMILES | L929 necroptosis | Hsp70 activator | TNF death inh | HSF1 activator
N#C/C(=C\c1ccc(N2CCOCC2)o1)C(=O)NC1CCCCC1 | 1.6 | / | 1.9 | 5.9
CC(=O)c1sc(N/N=C\c2ccccc2O)nc1C | 62.1 | 0.6 | -5.8 | 56.4*
CN(C)S(=O)(=O)Nc1cc(Cl)cc(Cl)c1 | 1.9 | -0.4 | 0.4 | 9.8
CC(C)CCSc1nc2ccccc2[nH]1 | 0.3 | -0.1 | 2.1 | 64.5*
COC(=O)c1c(-c2ccccc2)csc1NC(=O)c1ccco1 | 0.1 | 1.1 | -0.1 | 74.0*
CN(CCC#N)C(=O)COC(=O)c1ccc(Cl)cc1O | 0.3 | -0.2 | 0.4 | -18.3
Oc1ccccc1/C=N/NC(=S)NC1CC2C=CC1C2 (centres undefined) | 0.6 | / | -3.0 | 27.7
Cc1cc(C)n(CC(=O)NNC(=O)C2CC(=O)N(Cc3ccccc3Cl)C2)n1 (centres undefined) | / | / | / | 6.9
COc1ccc2ccccc2c1C(=O)/C=C\c1ccoc1 | -0.3 | -0.4 | 1.6 | 20.8
C=CCN(CC=C)C(=S)NC(=O)c1ccc(C)c(Br)c1 | -1.1 | -0.3 | 1.9 | -30.3
CCOc1ccc(S(=O)(=O)NC(C)C)cc1C(N)=O | 3.2 | 0.1 | 0.9 | -1.5
S=C(c1cn(Cc2ccc(Br)cc2)c2ccccc12)N1CCOCC1 | -0.6 | -0.1 | 0.8 | 53.7*
O=C(CCc1c[nH]c2ccccc12)NCCc1ccc(Cl)cc1 | / | / | / | 54.8*
CC(=O)c1cc2c(cc1NC(=O)CSc1nc3ccccc3o1)OCO2 | 0.8 | -0.1 | -2.2 | 85.8*
COc1ccc(-c2nn(-c3ccccc3)cc2/C=C/C(=O)N2CCN(c3ccccn3)CC2)cc1 | 1.7 | -0.4 | -1.1 | -37.0
NC(=NC(=O)c1ccccc1)N1N=CCC1c1ccccc1 (centres undefined) | 0.6 | -0.2 | -1.1 | 4.7
